Where “and” joins values, the source holds several entries; their conditions need not be identical. Identical values can stand only once. About 83,000 compounds went through this panel and 20% of them were active in at least one assay; those are over-represented in the sample as a whole.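 Cell lines were cultured in 96-well plates, exposed to a single compound concentration, and assessed for percent growth 48 hours later.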 Unmarked numbers belong to inactive results. Calls of active or inactive are those of the source. How the source made its calls: active means growth percent below 10; inactive means the rest.

This test deals with MDA-MB-468 breast. Put plainly: NCI-60 one-dose screen, 48 h (100 = growth as untreated, 0 = no growth, -100 = all killed). The settings on record: 10 µM unless noted.
Turning to `CNC(=O)c1cc(Oc2ccc3c(c2)sc2nc(-c4ccc(NC(=O)Nc5ccc(Cl)c(C(F)(F)F)c5)cc4)cn23)ccn1`, the growth is 93.9%.

On to `COc1ccc(C(=O)n2nc(/C=C/c3ccc(O)c(OC)c3)cc2/C=C/c2ccc(O)c(OC)c2)cc1`, for which the growth was -8.43% (active).

Turning to `COc1cc([C@H](C)c2ccc3ccccc3c2)cc(OC)c1OC`, the growth is 47.3%.

As to `COc1ccc(C2CC(=O)Nc3c2c(C)nn3-c2nc3ccccc3[nH]2)cc1` (stereo not drawn), the growth is 101%.

As to `CCc1c2c(nc3ccc(OCc4ccc(B(O)O)cc4)cc13)-c1cc3c(c(=O)n1C2)COC(=O)[C@]3(O)CC`, the growth is -48.4% (active).

With `COc1cc2nc(N3CCC[C@@H](NC4=CC(=O)c5ccccc5C4=O)C3)nc(N)c2cc1OC`, the growth is -51.3% (active).

Take `COC(=O)c1cc(-c2ccc(Cl)c(Cl)c2)[nH]c(=O)c1C#N`: the growth was 99.6%.

For the compound `O=C(Nc1ccc(N2CCCCC2)c(Cl)c1)c1ccc(Br)o1`, the growth is 89.7%.

`COc1ccc(COC=O)cc1`: the growth was 114%.

Consider `N#CC(C#N)=C/C=C/c1cccc([N+](=O)[O-])c1`, for which the growth is -56.4% (active) and -30.4% (active).

On to `C=C(C)C(=O)O[C@H]1C[C@@]2(C)OC(=CC2=O)/C(CO)=C\[C@H]2OC(=O)C(=C)[C@H]12`, for which the growth is -34% (active).

`COC12C=C/C(=C(/C(=O)OCc3csc(SC)n3)C(=O)CCCCCCCCC3(OC)C=C/C(=C(/C(=O)OCc4cnc(SC)s4)C(=O)CCCCCCCC1)O3)O2` (stereo not drawn): the growth was 29.5%.

Consider `NC(=O)c1c(NC(=O)c2cccc(C(F)(F)F)c2F)sc2c1CCC(=O)C2`, for which the growth is -1.45% (active).

The values are drawn from PubChem BioAssay (NCI).
